Screening data from PubChem.
In the library only some 7.7% were active in any assay of this set; here they are far more common.
TbPYK inhibitor: inhibitors of Trypanosoma brucei pyruvate kinase | actives 0.12% (n = 410,000) | Q57TT1 | TbPYK enzyme, Kinase-Glo Plus ATP luminescence, 45 min | Potency, µM (doses to about 76.8 µM), for inactives: top-dose activity, negative = inhibition, most hits filed as inhibitors; further: potency means the concentration at half of the fitted maximal effect; nearly all actives have a fitted effect of over 50% in size
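Luminescence from Kinase-Glo Plus, added after a 45-minute room-temperature reaction, served as the end-point read-out. The enzyme and substrate were preincubated with compound before ADP (130 uM final) initiated turnover. Concentration-effect curves came from normalized qHTS data.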
FMDV antiviral: antivirals against foot and mouth disease virus | FMDV antiviral cell-based qHTS | Potency, µM (series often up to 57.9 µM), for the others: top-dose activity change, negative = inhibition, actives largely listed as inhibitors | actives 1.2% (n = 410,000) | AID 1159524; calls by dose curve; tested in HEK293T cells; further: read-out not given here; potency means the concentration at half of the fitted maximal effect; nearly all actives have a fitted effect of over 45% in size
Sm TGR inh: inhibitors of Schistosoma mansoni thioredoxin glutathione reductase. Q962Y6. Potency, µM (highest dose often 114 µM), for the others: top-dose activity change, negative = inhibition, hits mostly inhibitors. purified TGR, DTNB reduction, TNB absorbance 405 nm. actives 3% (n = 360,000). AID 485364; further: potency means the concentration at half of the fitted maximal effect; nearly all actives have a fitted effect of over 60% in size
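TGR 20 nM + NADPH 100 uM (dispensed conc.), cpd preinc 15 min RT; start with NADPH (500 uM addition) then DTNB (15 mM addition). Kinetic TNB absorbance, 405 nm filter. Four-parameter Hill fit across titration.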
HCMV inh: blocks human cytomegalovirus replication; actives 4.5% (n = 410,000); HFF cells, HCMV-luciferase reporter, 72 h; stronger effect = lower value; activity change, negative = inhibition, % at 57.5 µM; in the data active means activity change below about -60%; inconclusive means no clear call, values can overlap the other calls; inactive means above about -39%
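HFF cells seeded 16 h at 37C, treated with compounds, infected with luciferase-reporter HCMV at MOI 1 PFU/cell; luciferase read at 72 h post infection, normalized to buffer-only and Salinomycin controls.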
RE007 growth inh: less growth of the S. pombe RE007 Vpr strain; S. pombe RE007 Vpr strain, BacTiter-Glo ATP luminescence, 24 h; Potency, µM (top dose mostly 92.2 µM), without a hit: at the top dose activity change, negative = less growth, hits mostly inhibitors; actives 0.21% (n = 360,000); AID 651644; active means well fitted falling curve with a large enough effect; inconclusive means small, poorly fitted or top-dose-only effect; inactive means no such curve, though single readings can be large or run the other way; further: potency means the concentration at half of the fitted maximal effect; nearly all actives have a fitted effect of over 50% in size
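Fission yeast RE007 carrying one integrated HIV-1 vpr copy, seeded at OD 0.01 in PMG+AL medium with 23 nL pinned compound. Grown 24 h at 30 degrees; viability read by BacTiter-Glo luminescence after 5 min.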
Giardia FBPA inh: Giardia lamblia aldolase inhibition; A8B2U2; purified Giardia FBPA; Potency, µM (highest dose often 59.6 µM), without a hit: top-dose activity, negative = inhibition, actives largely listed as inhibitors; actives 0.71% (n = 290,000); further: potency means the concentration at half of the fitted maximal effect; nearly all actives have a fitted effect of over 55% in size
Target sequence (A8B2U2 whole entry, looked up): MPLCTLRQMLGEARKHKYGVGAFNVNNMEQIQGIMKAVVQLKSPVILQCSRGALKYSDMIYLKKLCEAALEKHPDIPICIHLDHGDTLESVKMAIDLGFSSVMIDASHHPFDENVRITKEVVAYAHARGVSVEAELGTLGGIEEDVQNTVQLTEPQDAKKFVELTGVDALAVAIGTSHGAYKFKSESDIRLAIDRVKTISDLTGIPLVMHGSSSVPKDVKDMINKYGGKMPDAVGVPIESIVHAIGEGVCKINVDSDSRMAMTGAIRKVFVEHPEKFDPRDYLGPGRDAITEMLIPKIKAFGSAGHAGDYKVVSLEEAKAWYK
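40 nM FBPA preincubated 10 min at RT with compound (up to 57.5 uM final), then substrate plus GAPDH/TPI/NAD/arsenate coupling and diaphorase/resazurin added. Fluorescence read after 20 min at RT, 525/598 nm.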
* marks the source's active call; other numbers are inactive results; [ ] = remark or other dose. Unless noted, the call rests on the fitted dose curve; in most records, active means well fitted curve in the direction sought with a large enough effect; inconclusive means small, poorly fitted or top-dose-only effect, or another doubt; inactive means no such curve, though single readings can be large; an effect the other way counts as inactive or inconclusive. On the % scale 0 is the no-effect control and ±100 the full control effect.

What do the screens show for `O=C(Nc1ccc([N+](=O)[O-])cc1)/C(=C/c1cccc([N+](=O)[O-])c1)NC(=O)C1CCCCC1`?
TbPYK inhibitor: -3%; Sm TGR inh: 2%; HCMV inh: 15; RE007 growth inh: 0%; Giardia FBPA inh: 3%

How did Cc1cccc(NC(=O)C(c2ccccc2)N2Cc3ccccc3C2=O)c1C (stereo unspecified) do in these assays?
TbPYK inhibitor: -1%; FMDV antiviral: 16%; Sm TGR inh: 4%; HCMV inh: -74*

Results for CO[C@@]1(NC(=O)CSC[C@@H](N)C(=O)O)C(=O)N2C(C(=O)O)=C(CSc3nnnn3C)CS[C@@H]21 ?
TbPYK inhibitor: -1%

How did O=[N+]([O-])/C(=C\Nc1ccccc1Cl)S(=O)(=O)c1ccccc1 do in these assays?
Sm TGR inh: 40µM*; Giardia FBPA inh: -6%

What do the screens show for `COc1ccccc1-c1nc(SCC(=O)NCc2ccc(C)cc2)c2c(=O)n(C)c(=O)n(C)c2n1`?
TbPYK inhibitor: -5%; FMDV antiviral: -10%; Sm TGR inh: inconclusive; HCMV inh: -15

How did Cc1ccc(S(=O)(=O)N2CCSC2c2ccco2)cc1 (stereo unspecified) do in these assays?
TbPYK inhibitor: -9%; FMDV antiviral: -29%; Sm TGR inh: 45µM*; HCMV inh: 24; RE007 growth inh: 4%; Giardia FBPA inh: inconclusive

How did COc1cc(/C=C(/C#N)c2nc(-c3cc4ccccc4oc3=O)cs2)cc([N+](=O)[O-])c1O do in these assays?
Sm TGR inh: 16%; HCMV inh: -87*; Giardia FBPA inh: -9%

Results for Cc1nc2nc(-c3ccco3)nn2c(C)c1Cl ?
TbPYK inhibitor: 1%; FMDV antiviral: 17%; Sm TGR inh: 22µM*; HCMV inh: 196; RE007 growth inh: -16%; Giardia FBPA inh: 0%

What do the screens show for `Cc1ccc(C)c(NC(=S)N/N=C2/CCCCc3ccccc32)c1`?
TbPYK inhibitor: -8%; FMDV antiviral: 0%; Sm TGR inh: -3%; HCMV inh: -71*; RE007 growth inh: -13%; Giardia FBPA inh: 1%

How did O=C(Nc1cccc(Cl)c1)c1cccc(Oc2ccc([N+](=O)[O-])cc2Cl)c1 do in these assays?
TbPYK inhibitor: -8%; FMDV antiviral: inconclusive; Sm TGR inh: -8%; HCMV inh: -89*; RE007 growth inh: 3%; Giardia FBPA inh: -11%

What do the screens show for `O=C(CN1CCN(S(=O)(=O)N2CCOCC2)CC1)Nc1cc(Cl)ccc1Cl`?
TbPYK inhibitor: 3%; FMDV antiviral: 28µM*; Sm TGR inh: -2%; HCMV inh: -2; RE007 growth inh: 10%

What do the screens show for `Cc1cc(C)cc(OCC(=O)N/N=C/c2ccc([N+](=O)[O-])o2)c1`?
TbPYK inhibitor: 1%; FMDV antiviral: -10%; Sm TGR inh: inconclusive; HCMV inh: inconclusive; RE007 growth inh: 25%; Giardia FBPA inh: -24%

What do the screens show for `COc1ccc(N2CCN(C(=O)C3CCN(S(=O)(=O)c4cn(C)cn4)CC3)CC2)cc1`?
TbPYK inhibitor: -7%; FMDV antiviral: -10%; Sm TGR inh: -2%; HCMV inh: -72*

Results for C/C=C(\C)C(=O)NCCN1Cc2ccccc2OC(c2ccccc2OC)C1 (stereo unspecified) ?
FMDV antiviral: 16%

Results for CN1C(=O)C(=Cc2sc(=O)n(-c3ccccc3)c2N(C)C)C(=O)N(C)C1=O ?
TbPYK inhibitor: 9%; FMDV antiviral: 16µM*; Sm TGR inh: 7%; HCMV inh: -60*; RE007 growth inh: -10%; Giardia FBPA inh: -7%

Results for C[C@@H]1COc2cc(N3CCOCC3)ccc2S(=O)(=O)N1 ?
HCMV inh: 15

How did O=c1[nH]c(=O)n(Cc2ccco2)c2c1C(C(F)(F)F)(C(F)(F)F)N=C(c1ccc(F)cc1)N2 do in these assays?
TbPYK inhibitor: 0%; FMDV antiviral: 4.5µM*; Sm TGR inh: 2%; HCMV inh: 43; RE007 growth inh: -2%; Giardia FBPA inh: 11%

Results for O=C(c1cc(-c2ccccc2)on1)N1CCOc2ccc(CN3CCOCC3)cc2C1 ?
FMDV antiviral: 3%

How did CCC(CC)C(=O)Nc1ccc(OCc2cc(=O)n3ccc(C)cc3n2)cc1 do in these assays?
TbPYK inhibitor: 5%; FMDV antiviral: -10%; Sm TGR inh: 2%; HCMV inh: 8

How did O=C1C(n2cccc2)c2ccccc2N1Cc1ccc(C(F)(F)F)cc1 (stereo unspecified) do in these assays?
HCMV inh: 23

How did O=C(O)c1ccc(NC(=O)[C@H](Cc2ccc(O)cc2)NC(=O)c2ccccc2)cc1 do in these assays?
TbPYK inhibitor: 7%; Giardia FBPA inh: 6%

What do the screens show for `O=C(NCc1cccc(Cl)c1)c1cnc(N2CCOCC2)c2ccccc12`?
TbPYK inhibitor: -5%; FMDV antiviral: -8%; Sm TGR inh: -12%; HCMV inh: 5

How did COCc1cc(O)c(O)c(O)c1-c1c(COC)cc(O)c(O)c1O do in these assays?
Giardia FBPA inh: 4µM*

Results for COc1ccc(-c2ccc3c(n2)CCCN3C[C@H](O)CN2CCCc3nc(C)c(C)cc32)cc1 ?
Giardia FBPA inh: -18%[12.9 µM]

Results for CC(N)C(=O)c1ccco1 (stereo unspecified) ?
TbPYK inhibitor: 3%; FMDV antiviral: -18%; Sm TGR inh: 6%; HCMV inh: -68*; RE007 growth inh: 10%; Giardia FBPA inh: -3%

What do the screens show for `CCn1c(SCC(=O)c2[nH]c(C)c(C(C)=O)c2C)nnc1-c1ccncc1`?
TbPYK inhibitor: -15%; Sm TGR inh: -10%; HCMV inh: 5; RE007 growth inh: -3%; Giardia FBPA inh: -20%

What do the screens show for `N#CC1=C(S)N(c2ccccc2)C(c2ccc(-c3ccc(Cl)c(Cl)c3)o2)NC1=O` (stereo unspecified)?
TbPYK inhibitor: -6%; FMDV antiviral: -2%; Sm TGR inh: 14µM*; HCMV inh: -33; RE007 growth inh: -12%; Giardia FBPA inh: -24%
